# Laboratory results from the supplement of paper PMC5919970.
# Structures can show the parent of a compound that is named as a salt. Whole data set: some 2,000 compounds, median “fractional viability relative to vehicle” near 0.92, cut for the lowest 2% near 0.11. Shown is part of a subset that was picked to be rich in the lowest values.
# System: TYKNU
# Test: fractional viability relative to vehicle; TYKNU is a high-grade serous ovarian cancer line; higher = less growth inhibition
# Conditions: 72 h, genotype: OPA1 knockout (sgOPA1 #2)
# In short: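 Drug treatment lasted 72 h, with cells grown at 37 °C in 5% CO2 in RPMI 1640 supplemented with 10% FBS. Beforehand, TYKNU control cells or their lentiCRISPRv2 knockout derivatives had been seeded at 500 cells per well into drug-stamped 384-well plates carrying a ~2100-compound library at 2 or 10 μM, in duplicate. Viability came from Cell Titer Glo luminescence, with averaged duplicate treatment wells normalised to duplicate control wells in the same plate position.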
compound,measurement,setting,value
N#Cc1ccc(-c2c(-c3ncn[nH]3)sc(N3CCOCC3)c2C#N)c(F)c1,fractional viability,2uM,0.737
same,fractional viability,10uM,0.572
CN1CCN(Cc2ccc(Nc3ncc(Cl)c(Nc4ccccc4S(=O)(=O)N(C)C)n3)cc2)CC1,fractional viability,2uM,0.451
same,fractional viability,10uM,0.421
Cn1sc(=O)n(Cc2ccccc2)c1=O,fractional viability,2uM,0.609
same,fractional viability,10uM,0.104
Cc1nc(-c2cccnc2)sc1C(=O)Nc1ccccc1-c1cn2c(CN3CCOCC3)csc2n1,fractional viability,2uM,0.748
same,fractional viability,10uM,0.855
O=C(O)CSc1cc(NS(=O)(=O)c2ccc(Br)cc2)c2ccccc2c1O,fractional viability,2uM,0.835
same,fractional viability,10uM,0.365
Cn1cc(-c2cnn3c(N)c(Br)c([C@@H]4CCCNC4)nc23)cn1,fractional viability,2uM,0.571
same,fractional viability,10uM,0.814
CN(NC(=O)CC(=O)NN(C)C(=S)c1ccccc1)C(=S)c1ccccc1 [Elesclomol (STA-4783)],fractional viability,2uM,0.0864
same,fractional viability,10uM,0.107
COc1cc2nc(N3CCCN(C)CC3)nc(NC3CCN(Cc4ccccc4)CC3)c2cc1OC,fractional viability,2uM,0.506
same,fractional viability,10uM,0.0546
C[C@H](NC(=O)CCc1nc2ccccc2c(=O)[nH]1)c1ccccc1,fractional viability,2uM,0.861
same,fractional viability,10uM,0.876
O=C(O)c1ccccc1 [Benzoic Acid],fractional viability,2uM,0.885
same,fractional viability,10uM,0.957
CC(=O)O/N=C1\C(=O)N(Cc2cc(Cl)ccc2Cl)c2ccc(Cl)cc21,fractional viability,2uM,1.06
same,fractional viability,10uM,0.985
CCN(CC)CCCC(C)Nc1nc(C)cc(Nc2ccc3nc(C)cc(N)c3c2)n1 (centres undefined),fractional viability,2uM,0.891
same,fractional viability,10uM,0.898
COc1ccc(-c2cnc3c(-c4cccc5ncccc45)cnn3c2)cc1,fractional viability,2uM,1.15
same,fractional viability,10uM,1.2
O=C(NC1CCN(CCCCC2(C(=O)NCC(F)(F)F)c3ccccc3-c3ccccc32)CC1)c1ccccc1-c1ccc(C(F)(F)F)cc1 [Lomitapide Mesylate],fractional viability,2uM,0.887
same,fractional viability,10uM,0.0779
CC(O)c1cc(C(=O)N[C@@H](C)Cn2ccc(-c3ccc(C#N)c(Cl)c3)n2)n[nH]1 (some centres undefined),fractional viability,2uM,0.945
same,fractional viability,10uM,1.06
CN(C)CCNC(=O)c1cccn2c(=O)c3cc4ccccc4cc3nc12,fractional viability,2uM,0.61
same,fractional viability,10uM,0.294
NC(=O)c1cnc2[nH]ccc2c1N[C@@H]1[C@@H]2CC3C[C@H]1C[C@@](O)(C3)C2,fractional viability,2uM,0.989
same,fractional viability,10uM,1
CN[C@@H](C)C(=O)N[C@H](C(=O)N1CCC[C@H]1c1nc(C(=O)c2ccc(F)cc2)cs1)C1CCCCC1,fractional viability,2uM,0.719
same,fractional viability,10uM,0.643
CN(CCOc1ccc(NS(C)(=O)=O)cc1)CCc1ccc(NS(C)(=O)=O)cc1 [Dofetilide],fractional viability,2uM,1.08
same,fractional viability,10uM,0.78
O=C(c1cncc(Br)c1)N1CCC(N2CCCC2)CC1,fractional viability,2uM,0.797
same,fractional viability,10uM,0.838
C=CC(=O)Nc1cccc(Nc2nc(Nc3ccc(NC4CN(CCF)C4)cc3OC)ncc2C(F)(F)F)c1,fractional viability,2uM,0.897
same,fractional viability,10uM,0.432
CCOc1nc2cccc(C(=O)O)c2n1Cc1ccc(-c2ccccc2-c2noc(=O)[nH]2)cc1 [Azilsartan],fractional viability,2uM,0.997
same,fractional viability,10uM,1.12
COC(=O)N1CCN(Cc2cccc(NC(=O)Nc3ccc(C)nc3)c2F)CC1,fractional viability,2uM,1.01
same,fractional viability,10uM,0.982
CC(C)(Cc1ccc2ccccc2c1)NC[C@@H](O)COc1cccc(Cl)c1C#N,fractional viability,2uM,1.06
same,fractional viability,10uM,0.0653
CCOC(=O)[C@@H](N)Cc1ccc(-c2cc(O[C@H](c3ccc(Cl)cc3-n3ccc(C)n3)C(F)(F)F)nc(N)n2)cc1 [Telotristat Etiprate (LX 1606 Hippurate)],fractional viability,2uM,0.935
same,fractional viability,10uM,0.335
CCN(CC)CCN(Cc1ccc(-c2ccc(C(F)(F)F)cc2)cc1)C(=O)Cn1c(SCc2ccc(F)cc2)nc(=O)c2c1CCC2,fractional viability,2uM,0.76
same,fractional viability,10uM,0.0367
COC(=O)c1ccc2c(c1)[nH]c1ncnc(NCCCN3CCCCC3)c12,fractional viability,2uM,0.785
same,fractional viability,10uM,0.985
CCCCc1oc2ccc(NS(C)(=O)=O)cc2c1C(=O)c1ccc(OCCCN(CCCC)CCCC)cc1 [Dronedarone HCl],fractional viability,2uM,0.835
same,fractional viability,10uM,0.106
CC(=O)[C@@]1(O)CC[C@H]2[C@@H]3CCC4=CC(=O)CCC4=C3[C@@H](c3ccc(N(C)C)cc3)C[C@@]21C [Ulipristal],fractional viability,2uM,0.841
same,fractional viability,10uM,1.07
COc1cc(-c2ncn(/C=C\C(=O)OC(C)C)n2)cc(C(F)(F)F)c1,fractional viability,2uM,0.22
same,fractional viability,10uM,0.259
CNS(=O)(=O)Nc1nccc(Cc2c(C)c3ccc(Oc4ncccn4)cc3oc2=O)c1F,fractional viability,2uM,0.508
same,fractional viability,10uM,0.376
C=C1/C(=C\C=C2/CCC[C@]3(C)[C@@H]([C@H](C)CCCC(C)(C)O)CC[C@@H]23)C[C@@H](O)C[C@@H]1O [Calcitriol],fractional viability,2uM,0.965
same,fractional viability,10uM,0.937
CN1CCC(Nc2nc(Nc3ccc(Oc4ccccc4)cc3)c3c(=O)[nH]cc(Br)c3n2)CC1,fractional viability,2uM,0.289
same,fractional viability,10uM,0.0528
CC(=O)c1cc2c(o1)C(=O)c1ccccc1C2=O [Napabucasin],fractional viability,2uM,0.0542
same,fractional viability,10uM,0.0318
Cc1c(C(=O)NN2CCCCC2)nn(-c2ccc(Cl)cc2Cl)c1-c1ccc(I)cc1,fractional viability,2uM,0.982
same,fractional viability,10uM,0.754
CCN1CCN(Cc2ccc(Nc3ncc(F)c(-c4cc(F)c5nc(C)n(C(C)C)c5c4)n3)nc2)CC1,fractional viability,2uM,0.602
same,fractional viability,10uM,0.0904
NC(=O)c1noc([C@H](CCCC2CCCCC2)CC(=O)NO)n1,fractional viability,2uM,1.1
same,fractional viability,10uM,0.853
"CCCS(=O)(=O)Nc1ccc(F)c(C(=O)c2c[nH]c3ncc(-c4ccc(Cl)cc4)cc23)c1F [Vemurafenib (PLX4032, RG7204)]",fractional viability,2uM,1.13
same,fractional viability,10uM,1
N#C/C(=C1/SC[C@@H](c2ccc(Cl)cc2Cl)S1)n1ccnc1 [Luliconazole],fractional viability,2uM,0.989
same,fractional viability,10uM,0.818
O=C(O)CCCCC(CCSCc1ccccc1)SCc1ccccc1 (centres undefined),fractional viability,2uM,1.23
same,fractional viability,10uM,0.919
Cc1ccc(-c2c(-c3nn(C)c4ncnc(N5CC[C@H](N6CCCCC6)C5)c34)cnn2C)cc1,fractional viability,2uM,0.983
same,fractional viability,10uM,1.09
CC1=CC(=O)c2ccccc2C1=O [Menadione],fractional viability,2uM,0.94
same,fractional viability,10uM,0.75
CN(C)Cc1cccc(N/C(=C2\C(=O)Nc3cc(C(N)=O)ccc32)c2ccccc2)c1,fractional viability,2uM,0.93
same,fractional viability,10uM,0.993
Nc1cccc2c1C(=O)N(C1CCC(=O)NC1=O)C2=O (stereo not drawn) [Pomalidomide],fractional viability,2uM,1.18
same,fractional viability,10uM,1.05
Cc1cccc(-c2[nH]c(C(C)(C)C)nc2-c2ccc3c(c2)OCO3)n1,fractional viability,2uM,1.2
same,fractional viability,10uM,0.682
"CC[C@H](CO)Nc1nc(NCc2ccccc2)c2ncn(C(C)C)c2n1 [Roscovitine (Seliciclib,CYC202)]",fractional viability,2uM,1.14
same,fractional viability,10uM,0.913
CCOc1cc(C(C)(C)C)ccc1C1=N[C@@](C)(c2ccc(Cl)cc2)[C@@](C)(c2ccc(Cl)cc2)N1C(=O)N1CCN(CCCS(C)(=O)=O)CC1,fractional viability,2uM,0.49
same,fractional viability,10uM,0.469
